The values that follow come from PubChem BioAssay.

This experiment deals with Plasmodium falciparum Sir2 (PF13_0152, Sir2A). Put plainly: pfSir2 binders on small-molecule microarrays, primary screen, biochemical, small-molecule microarray, 635 nm fluorescence (AID 1098).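 Note: score merges spot fluorescence intensity with its signal-to-noise ratio.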 The following applies: small-molecule microarray binding, fluorescence 635 nm; higher = more signal.
`C#C[C@H](O[Si](C#CCCCCCC)(C(C)C)C(C)C)c1ccccc1`: the composite z-score was -0.369.
Then `C=CCNC(=O)[C@H]1[C@@H]2C(=O)O[C@@H](c3ccccc3)[C@@H](c3ccccc3)N2[C@@H](c2ccc(O)cc2)[C@]12C(=O)Nc1ccc(C#Cc3ccc(OC)cc3)cc12`, with 1.53.
With `[N-]=[N+]=NCc1ccccc1C[C@@]1(C(=O)NCc2ccccc2)N=C(c2ccc(OCCCO)cc2)O[C@@H]1c1ccccc1CN=[N+]=[N-]` the figure was 1.39; with `C[N+](C)(C)CCCC[C@@H]1NC(=O)[C@H]2C[C@@H](C(=O)O)[C@@H](c3cccc(OCCO)c3)N2C1=O`, 2.08.
With `C=CCN1Cc2ccccc2C[C@@]2(COC(c3ccc(OCCCO)cc3)=N2)C1=O` the figure was 1.03.
Take `[N-]=[N+]=NCc1ccccc1C[C@]1(C(N)=O)N=C(c2ccc(OCCCO)cc2)O[C@H]1c1ccccc1N=[N+]=[N-]`: the composite z-score amounted to 0.573.
With `CC(C)N1C(=O)c2ccccc2[C@](C)(C(=O)NCCCN(C)C)[C@@H]1c1ccc(CO)cc1` the figure was 0.928.
Then `COCCOC(=O)N1C(=O)[C@@]2(c3ccccc31)[C@H](C(=O)N1CCCCCCC1)[C@H]1C(=O)O[C@H](c3ccccc3)[C@H](c3ccccc3)N1[C@@H]2c1ccccc1OCCO`, with 1.72; and `C=C(COC)C(=O)CC[C@@H](OC(=O)c1ccccc1-c1ccccc1C(=O)O)c1ccc(CO)o1`, with 1.51; and `COCCn1c(C(=O)N2CCCC2)cc2c1C[C@H]1CN(C(=O)c3ccccc3)[C@@](Cc3ccc(OC)cc3)(C(=O)OC)[C@@H]21`, with 0.994.
Then `COc1ccc([Si](C)(C)[C@H]2[C@H](CC(=O)N3CCC[C@H]3CO)O[C@@]3(C(=O)N(c4ccccc4)c4ccccc43)[C@@H]2C)cc1`, with 1.28; and `C=CCC(OC(C)=O)[C@@H]1[C@@H](N(Cc2cc3ccccc3o2)C(=O)c2ccc(-c3ccccc3)cc2)c2cc(OCCCO)ccc2N1C(=O)Cc1ccc2ccccc2c1` (some centres undefined), with -0.366; and `C/C=C/[C@H](CCn1cc([C@H](O)c2ccccc2)nn1)[Si](C)(C)c1ccc(OC)cc1`, with 0.0765.
With `CCCC[C@@H]1C[C@H]1[C@@H](NC(=O)c1ccccc1)c1ccccc1`, the composite z-score is -0.563.
The molecule `O=C1OCCC=C[C@H]2OC34C=CCN(c5ccc6ccccc6c5)C(=O)[C@H]3N(CCCCCCO)C(=O)[C@@H]4C12` (some centres undefined) came in with a composite z-score of 0.924.
Take `COc1ccc([Si](C)(C)[C@H]2[C@H](CC(=O)N(CCO)Cc3ccccc3)O[C@@]3(C(=O)N(Cc4cccc(N5C(=O)c6cccc7cccc5c67)c4)c4ccccc43)[C@@H]2C)cc1`: the composite z-score came out at 0.803.
Then `C=CCC(OC(C)=O)[C@@H]1[C@@H](N(Cc2cc3ccccc3o2)C(=O)c2cccc3ccccc23)c2cc(OCCCO)ccc2N1C(=O)Cc1ccc(OC)cc1` (some centres undefined), with 0.495; and `COC(=O)[C@@]1(Cc2ccc(OC)cc2)[C@H]2c3cc(C(=O)N4CCCC4)n(CCc4ccccn4)c3C[C@H]2CN1C(=O)c1ccccc1`, with 1.18.
Then `C=CCN1C(=O)[C@]2(Cc3ccccc31)N=C(c1ccc(OCCCO)cc1)O[C@@H]2c1ccccc1`, with 0.733; and `CCCC[C@H]1OB(O)C[C@H]2C1=C(C)Cn1c(=O)n(-c3ccccc3)c(=O)n12`, with 0.161; and `CCN(CC)c1ccc(N2CC=CC34O[C@@H]5C=CCOC(=O)[C@@H]5[C@H]3C(=O)N(CCCCCO)[C@@H]4C2=O)cc1` (some centres undefined), with 1.85.
With `C#C[C@H]1Oc2ccccc2S(=O)(=O)N2CCC[C@@H]12` the figure was 0.578; with `O=C1C[C@@](C(=O)O)(c2ccc([N+](=O)[O-])cc2)[C@@H](c2ccc(CO)cc2I)N1CC12CC3CC(CC(C3)C1)C2`, 0.816.
On to `CCOC(=O)N1C(c2ccc(OCCCO)cc2)=NC(C(=O)OC)N1C(=O)OCC` (centres undefined), for which the composite z-score was determined as 0.587.
